# Measured values published in PubChem BioAssay (NCATS).
# Records with an inconclusive call do not appear. A call without a number means that no potency is given here. Calls of active or inactive are those of the source. The call rests on the fitted dose curve; in most records, active means well fitted cell-killing curve with a large enough effect; inconclusive means small, poorly fitted or top-dose-only effect; inactive means flat fitted curve, though single readings scatter.
# Assay: Cell Viability - LYMP2-010 (AID 981); further: nearly all actives have a fitted effect of over 55% in size
# Conditions: LYMP2-010 lymphoblastoid cell viability, qHTS; series mostly up to 92.2 µM
# Text: NIH Chemical Genomics Center [NCGC]
# NIH Molecular Libraries Screening Centers Network [MLSCN]
# National Institutes of Environmental Health Sciences [NIEHS]
# National Toxicology Program [NTP]
# We have developed a 1536-well cell-based assay for quantitative high throughput screening (qHTS) against a number of cell lines to determine in vitro cytotoxicity of small molecules. This particular assay uses a human lymphoblastoid cell line (LYMP2-010) purchased from Coriell Institute for Medical Research.
# NCGC Assay Protocol Summary:
# The CellTiter-Glo luminescent cell viability assay (Promega) is a homogeneous method to measure the number of viable cells in culture. The end point readout of this assay is based on quantitation of intracellular ATP, an indicator of metabolic activity, using the luciferase reaction. Luciferase catalyzes the oxidation of beetle Luciferin to oxyluciferin and light in the presence of ATP. The luminescent signal is proportional to amount of ATP present.
# Using the CellTiter-Glo luminescent cell viability assay, the amount of cellular ATP was measured in the lymphoblastoid cell line with complete culture medium following compound treatment for 24 hours. The assay was performed in opaque white Kalypsys 1536-well plates. In the screen, tetraoctylammonium bromide was used as positive control. Library compounds were measured for their ability to cause acute toxicity in the cell line, as reflected by a decrease in intracellular ATP levels, in a concentration-dependent manner. […] AC50 values were determined from concentration-response data modeled with the standard Hill equation.
# qHTS protocol for CellTiter Glo lymphoblastoid cellular assay
# [Step] [Parameter] [Value] [Description]
# 1. Reagent; 5 uL; 2500 lymphoblastoid cells/well
# 2. Time; 5 hr; 37 C incubation
# 4. Controls; 23 nL; Tetraoctylammonium bromide 6.4pM to 92 uM
# 5. Time; 24 hr; 37 C incubation
# 6. Reagent; 5 uL; CellTiter Glo reagent
# 7. Time; 30 min; Room Temperature
# 8. Detection; Luminescence; Viewlux plate reader
# Keywords: cell viability, cytotoxicity, lymphoblastoid cell line, luminescence, NTPHTS, NTPHTS_NCGC, NIEHS, DSSTox, MLSMR, MLSCN, NIH Roadmap, qHTS, NCGC
# Potency means the concentration at half of the fitted maximal effect.
row,SMILES,Potency
1,O=C(O)C(Cl)Br (stereo not given),inactive
2,CCCCC(CC)COC(=O)c1ccc(C(=O)OCC(CC)CCCC)c(C(=O)OCC(CC)CCCC)c1 (stereo not given),inactive
3,ClC(Cl)C(Cl)Cl,inactive
4,ClCCOCOCCCl,inactive
5,CCCN(CCC)c1c([N+](=O)[O-])cc(C(F)(F)F)cc1[N+](=O)[O-],inactive
6,COC(=O)Nc1nc2ccccc2[nH]1,inactive
7,CC(C#N)CCC#N (stereo not given),inactive
8,c1ccc(Nc2ccc(Nc3ccccc3)cc2)cc1,inactive
9,Cc1coc2c1CCC(C)C2 (stereo not given),inactive
10,COC(=O)c1ccccc1N,inactive
11,Cc1cc(N=Nc2ccccc2C)ccc1N,inactive
12,O=[N+]([O-])c1ccc2c3c(cccc13)CC2,inactive
13,CCBr,inactive
14,Nc1ccc(Cc2ccc(N)cc2)cc1,inactive
15,C/C=C/C=O,inactive
16,CC(C)(OOC(C)(C)c1ccccc1)c1ccccc1,inactive
17,Nc1cc(Cl)cc(Cl)c1,inactive
18,CCC(Cl)[N+](=O)[O-] (stereo not given),inactive
19,ClC(Cl)Br,inactive
20,Nc1cccc(Cl)c1,inactive

row,SMILES,Potency
1,ClCCCCl,inactive
2,N#CC(Br)Br,50.1 µM (active)
3,ClCc1ccccc1,inactive
4,CC(C)[C@]12CC(=O)[C@H](C)[C@H]1C2,inactive
5,CN(C)N=O,inactive
6,N#CCc1ccccc1,inactive
7,C=CCc1cc(OC)c2c(c1)OCO2,inactive
8,Oc1c(Cl)cccc1Cl,inactive
9,O=[N+]([O-])c1cccc2c([N+](=O)[O-])cccc12,inactive
10,C=CC(=O)OCC(C)C,inactive
11,O=C(O)CBr,inactive
12,OCCCCO,inactive
13,O=[N+]([O-])c1c(Cl)c(Cl)c(Cl)c(Cl)c1Cl,inactive
14,O=C(O)CCl,inactive
15,C=CC(=O)OCC(CC)CCCC (stereo not given),inactive
16,CCOP(=O)(OCC)OCC,inactive
17,CC(C)(C)OOC(=O)c1ccccc1,inactive
18,[O-][Cl+]O,inactive
19,Clc1ccccc1,inactive
20,Nc1cc(Cl)ccc1Cl,inactive
